Only a selection was taken, and hits are over-represented in it overall.
HT1080NT lethal: qHTS for induction of synthetic lethality in tumor cells producing 2HG: qHTS for the HT-1080-NT fibrosarcoma cell line | HT-1080-NT fibrosarcoma viability, CellTiter-Glo ATP luminescence, 48 h | 360,000 compounds, 1.6% hits | Potency, µM (doses to about 46.1 µM), hits mostly cytotoxic;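 also: NT is the 2HG producing partner of a matched IDH1 knockdown line; nearly all actives have a fitted effect of over 55% in size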
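A 48-hour cytotoxicity screen used HT-1080-NT cells plated 2 hours before compound delivery. ATP-based CellTiter-Glo luminescence measured viability, normalized to DMSO and no-cell controls.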
DT40 TDP1 CPT: qHTS for Inhibitors of human tyrosyl-DNA phosphodiesterase 1 (TDP1): qHTS in cells in presence of CPT | chicken DT40 Tdp1-/-;hTDP1 cells + 20 nM CPT, ATP luminescence, 48 h | Potency, µM (top dose mostly 46.2 µM), usual class: inhibitors | 420,000 compounds, 12% hits | AID 686979, 2013; also: nearly all actives have a fitted effect of over 55% in size
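Chicken DT40 Tdp1-/- cells complemented with human TDP1, 400 cells/well, exposed to compounds plus 20 nM camptothecin for at least 48 h at 37 C; viability read as ATP content by CellTiter-Glo luminescence.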
12-LOX inh: Primary qHTS assay for inhibitors of human arachidonate 12S-lipoxygenase (ALOX12): Round 2; Polyunsaturated fatty acid lipoxygenase ALOX12 (Homo sapiens), P18054; purified 12hLO, xylenol orange hydroperoxide absorbance; Potency, µM (highest dose often 108 µM), hits mostly inhibitors; 580,000 compounds, 1.1% hits; AID 1671190, 2021
Target sequence (P18054 whole entry, looked up): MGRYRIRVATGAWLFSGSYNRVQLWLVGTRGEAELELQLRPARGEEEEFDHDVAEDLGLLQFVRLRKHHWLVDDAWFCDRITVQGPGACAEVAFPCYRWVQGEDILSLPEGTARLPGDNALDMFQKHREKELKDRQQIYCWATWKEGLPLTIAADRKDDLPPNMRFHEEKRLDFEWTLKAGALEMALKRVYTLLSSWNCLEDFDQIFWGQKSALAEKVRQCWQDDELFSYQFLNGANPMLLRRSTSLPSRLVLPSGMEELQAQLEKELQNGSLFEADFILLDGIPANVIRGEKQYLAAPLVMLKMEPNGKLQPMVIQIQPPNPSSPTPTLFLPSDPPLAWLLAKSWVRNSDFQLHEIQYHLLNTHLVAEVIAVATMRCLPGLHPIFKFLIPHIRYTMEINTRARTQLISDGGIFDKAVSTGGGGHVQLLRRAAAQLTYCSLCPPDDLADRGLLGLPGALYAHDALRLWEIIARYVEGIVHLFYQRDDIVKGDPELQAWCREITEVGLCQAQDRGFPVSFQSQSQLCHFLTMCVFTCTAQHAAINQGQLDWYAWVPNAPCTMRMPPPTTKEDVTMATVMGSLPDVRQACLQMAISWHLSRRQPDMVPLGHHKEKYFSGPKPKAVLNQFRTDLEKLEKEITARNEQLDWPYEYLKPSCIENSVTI
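Hydroperoxide product was detected by ferrous iron/xylenol orange as the 573 to 405 nm absorbance ratio. Arachidonic acid at 40 uM (final) was turned over for 30 min at room temperature by 150 nM human 12hLO, pH 7.0 Hepes buffer, after 15 min compound preincubation.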
DT40 TDP1 no CPT: qHTS for Inhibitors of human tyrosyl-DNA phosphodiesterase 1 (TDP1): qHTS in cells in absence of CPT; DT40 Tdp1-/- hTDP1 cells, no CPT, ATP luminescence, 48 h; Potency, µM (titrated, usually from 46.2 µM), actives largely listed as inhibitors; 420,000 compounds, 15% hits; also: nearly all actives have a fitted effect of over 55% in size
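Luminescent ATP content (CellTiter-Glo) served as the growth readout. Knockout chicken DT40 cells expressing human TDP1 were exposed to compounds without camptothecin for a minimum 48 hr at 37 °C.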
HT1080 IDH1KD tx: qHTS for induction of synthetic lethality in tumor cells producing 2HG: qHTS for the HT-1080-IDH1KD cell line | 360,000 compounds, 2% hits | AID 686971, 2013 | HT-1080 IDH1 knockdown viability, ATP luminescence, 48 h | Potency, µM (top dose mostly 46.1 µM), usual class: cytotoxic
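CellTiter-Glo luminescence after 48 h compound exposure at 37 degrees C of IDH1-knockdown HT-1080 cells in 5% FBS RPMI. %Activity scaled between DMSO wells and cell-free media wells, with curves fitted and assigned curve classes.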
IL1B secr inh: qHTS for Inhibitors of Inflammasome Signaling: IL-1-beta AlphaLISA Primary Screen; 360,000 compounds, 4.7% hits; activity change, % at 57.5 µM; THP-1 LPS/ATP IL-1B secretion, AlphaLISA, 16 h; hits give low values; in the data active = activity change below about -50%; inconclusive = mostly about -30% to -49%
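THP-1 cells pretreated 1 hr with compounds (up to 57.5 uM final), then stimulated with LPS (250 ng/mL final) plus ATP (1.25 mM final); secreted IL-1B measured by AlphaLISA after 16 hr, decreased signal indicating inhibition.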
A number is an active result; . = inactive; ? = inconclusive; / = not tested or not shown; [ ] = another dose, or the depositor's remark. Unless noted, calls follow the shape of the dose curve; as a rule, active = well fitted curve in the direction sought with a large enough effect; inconclusive = small, poorly fitted or top-dose-only effect, or another doubt; inactive = no such curve, though single readings can be large; an effect the other way counts as inactive or inconclusive.

SMILES	HT1080NT lethal	DT40 TDP1 CPT	12-LOX inh	DT40 TDP1 no CPT	HT1080 IDH1KD tx	IL1B secr inh
Cc1ccc(CN2CCSc3ccc(C(=O)N4CCC5(CC4)OCCO5)cc32)cc1	.	?	.	?	.	?
O=C(COc1ccc(F)cc1)N1CCN(Cc2cc(=O)n3nc(-c4ccc(F)cc4)sc3n2)CC1	/	/	.	/	/	/
CN(C)P(=O)(NC(=O)c1cccn1C)N(C)C	.	.	.	.	.	.
O=C(c1ccc2c(c1)N(Cc1ccc(F)cc1)C(=O)c1ccccc1S2)N1CCC2(CC1)OCCO2	/	16.4µM	?	16.4µM	/	/
COc1cc2c(cc1OCC1CCCC1)N(C(=O)CC(C)C)CC21CCN(CC(=O)O)CC1	/	/	.	/	/	/
O=C1NC(=O)C(=Cc2ccccc2[N+](=O)[O-])C(=O)N1	.	15µM	?	16µM	.	.
CCOc1ccc(C(C)(C)COCc2cccc(Oc3ccccc3)c2)cc1	/	/	.	/	/	/
CCOC(=O)C1(C)CCCN1C(=O)c1cccs1 (stereo not drawn)	?	.	?	.	.	.
O=[N+]([O-])c1ccc(N2CCCC(C(F)(F)F)C2)c2ccncc12 (stereo not drawn)	?	13µM	?	9.2µM	?	.
CS(=O)(=O)c1ccc([C@@H](O)[C@@H](CF)NC(=O)C(Cl)Cl)cc1	.	4.1µM	.	2.9µM	.	.
CC(C)N1CC=C(c2c[nH]c3ccccc23)CC1	.	7.3µM	.	4.6µM	.	.
COc1ccc(OC)c(C(Nc2ccccc2)P(=O)(OC(C)C)OC(C)C)c1 (stereo not drawn)	.	?	.	16µM	.	.
O=[S+]1([O-])NC2(CCN(CC3CCCCC3)C2)COc2ccncc21 (stereo not drawn)	/	/	.[6.33 µM]	/	/	/
CCOc1cccc(CC(=O)NCc2ccc3c(c2)CCN3C(=O)c2cccc(C)c2)c1OCC	/	21µM	.	21µM	/	/
OCCN1CCN(CCCN2c3ccccc3Sc3ccc(C(F)(F)F)cc32)CC1	13µM	16.4µM	?	18.4µM	23.1µM	-56.7
C=CCc1ccc(OCCn2nnc3ccccc32)c(OC)c1	.	10.3µM	?	8.2µM	.	.
C[C@@H]1CC[C@@]2(NC1)O[C@H]1C[C@H]3[C@@H]4CC=C5C[C@@H](O)CC[C@]5(C)[C@H]4CC[C@]3(C)[C@H]1[C@@H]2C	.	.	/	.	.	.
Cc1ccc2cc(CNCCc3ccccc3C)c(=O)[nH]c2c1	.	?	.	18µM	.	-79
O=c1[nH]c(=O)n(Cc2ccccc2)c(O)c1/C=C1\C=Nc2ccccc21	.	?	?	?	.	.
c1ccc(C2(NC3=NCCO3)CCCCC2)cc1	.	?	.	9.2µM	.	?
CCCCCCCCN1C(=O)[C@H](CC(=O)NCCc2ccccc2OC)C[C@@]2(C(=O)OC)CCCCC=C12	?	?	.	?	?	-70
COc1ccccc1N1CCN(CCc2c[nH]c3cc4c(cc23)OCO4)CC1	.	23µM	?	18µM	?	?
O=C(c1ccc2c(c1)N(Cc1ccc(F)cc1)CCS2)N1CCC2(CC1)OCCO2	.	?	.	?	.	-65.0
O=C(Nc1ccc(Cl)cc1)Nc1ccc(Cl)c(Cl)c1	?	4.6µM	.	2.9µM	?	-87
CCOP(=O)(OCC)/C(=N/OC(=O)c1ccccc1C)C(N)=O	.	?	.	13µM	?	-103
SMILES	HT1080NT lethal	DT40 TDP1 CPT	12-LOX inh	DT40 TDP1 no CPT	HT1080 IDH1KD tx	IL1B secr inh
CN(C)c1ccc(-[n+]2c(-c3ccccc3)cc(-c3ccccc3)cc2-c2ccccc2)cc1	10µM	0.33µM	.	0.41µM	2.6µM	-92
O=C1NC2C(=CC(O)C(O)C2O)c2cc3c(c(O)c21)OCO3 (stereo not drawn)	0.73µM	0.058µM	.	0.092µM	0.15µM	-117
CCOc1ccc(CN2C(=O)c3ccccc3Sc3ccc(C(=O)N4CCC5(CC4)OCCO5)cc32)cc1	/	18.4µM	.	?	/	/
O=C1NC2C(=CC(O)C(O)C2O)c2cc3c(cc21)OCO3 (stereo not drawn)	?	0.41µM	.	0.29µM	1.2µM	-101
NC(Cc1ccc(F)cc1)c1ccccc1 (stereo not drawn)	/	/	.	/	/	/
O=C1NC2C(O)C(O)C(O)C(O)C2c2cc3c(c(O)c21)OCO3 (stereo not drawn)	0.46µM	0.16µM	.	0.073µM	0.23µM	-103
CC(Cc1ccccc1)NC(=O)C(c1ccc(N)cc1)c1ccc(N)cc1 (stereo not drawn)	.	12µM	.	?	.	.
COc1ccc(-c2c(C#N)c(N)nc3c2c(=O)nc2sccn23)cc1OC	/	/	.	/	/	/
O=C1NC(=O)C(CCc2ccncc2)(CCc2ccncc2)C(=O)N1CCc1ccccc1	.	.	.	.	.	.
O=C(C1CCCCC1)N1C[C@@H]2C[C@H](C1)c1c(-c3cncnc3)ccc(=O)n1C2	/	/	.	/	/	/
CC[C@H]1CN2CC[C@H]1C[C@@H]2CNC(=O)c1ccc(F)c(Cl)c1	/	/	.	/	/	/
CN(CCc1ccccn1)C[C@H]1CN2CC[C@H]1C[C@@H]2CNS(=O)(=O)c1ccccc1	/	/	.	/	/	/
CCN1CCN(C(=O)Cc2cccn2-c2ccc(F)cc2)CC1	/	/	.	/	/	/
NC(Cc1ccc(Cl)cc1)c1csc(Nc2cnccn2)n1 (stereo not drawn)	?	.	?	.	?	?
CNNC	/	.	/	.	/	/
CC(C)c1ccc(OCC(=O)Nc2cc(-c3nc4ncccc4o3)ccc2Cl)cc1	/	?	.	6.5µM	/	/
CN1CCCCC12Cc1ccccc1CN(C(=O)Cc1ccccc1)C2 (stereo not drawn)	/	/	.[6.33 µM]	/	/	/
Cc1cnc(C)c(Nc2nc(C(N)Cc3ccc(C(F)(F)F)cc3)cs2)n1 (stereo not drawn)	?	12µM	?	12µM	16µM	?
COc1ccc(CN2CCN(C(=O)Cc3ccccc3)CC2)cc1Br	.	.	0.63µM	.	.	.
N#CC1(N2CCCCC2)CCCCC1	/	.	/	.	/	/

Screening results as filed in PubChem.
